The list is not random: actives were taken first. Their share in the collection is about 3.5%.
BJeLR lethal: BJeLR cell viability loss | inhibition, % (no concentration beside the values) | BJeLR (HRASV12) viability, CellTiter-Glo ATP luminescence, 48 h | AID 1554 | 300,000 tested, 0.17% active; in the data active means inhibition above about 50%; inconclusive means no clear call, values can overlap the other calls
BoNT-F LC inh: BoNT F light chain protease inhibition; inhibition, % at 10 µM; AID 588497; 360,000 tested, 0.22% active; Multiplex microsphere protease cleavage assay, flow cytometry; in the data active means inhibition above about 35%, passing the limit was not always enough; inconclusive means no clear call, values can overlap the other calls; further: plate controls were buffer without enzyme for full effect and enzyme alone for no effect
BoNT-A LC inh2: BoNT A light chain protease inhibition. multiplex microsphere protease substrate cleavage, flow cytometry. inhibition, % at 10 µM. 360,000 tested, 0.17% active. AID 588499; further: plate controls were buffer without enzyme for full effect and enzyme alone for no effect
Anthrax LF prot: blocks Bacillus anthracis lethal factor protease | multiplex microsphere protease cleavage assay, LF | P15917 | inhibition, % at 10 µM | 360,000 tested, 0.12% active; further: plate controls were buffer without enzyme for full effect and enzyme alone for no effect
Target sequence (P15917 whole entry, looked up): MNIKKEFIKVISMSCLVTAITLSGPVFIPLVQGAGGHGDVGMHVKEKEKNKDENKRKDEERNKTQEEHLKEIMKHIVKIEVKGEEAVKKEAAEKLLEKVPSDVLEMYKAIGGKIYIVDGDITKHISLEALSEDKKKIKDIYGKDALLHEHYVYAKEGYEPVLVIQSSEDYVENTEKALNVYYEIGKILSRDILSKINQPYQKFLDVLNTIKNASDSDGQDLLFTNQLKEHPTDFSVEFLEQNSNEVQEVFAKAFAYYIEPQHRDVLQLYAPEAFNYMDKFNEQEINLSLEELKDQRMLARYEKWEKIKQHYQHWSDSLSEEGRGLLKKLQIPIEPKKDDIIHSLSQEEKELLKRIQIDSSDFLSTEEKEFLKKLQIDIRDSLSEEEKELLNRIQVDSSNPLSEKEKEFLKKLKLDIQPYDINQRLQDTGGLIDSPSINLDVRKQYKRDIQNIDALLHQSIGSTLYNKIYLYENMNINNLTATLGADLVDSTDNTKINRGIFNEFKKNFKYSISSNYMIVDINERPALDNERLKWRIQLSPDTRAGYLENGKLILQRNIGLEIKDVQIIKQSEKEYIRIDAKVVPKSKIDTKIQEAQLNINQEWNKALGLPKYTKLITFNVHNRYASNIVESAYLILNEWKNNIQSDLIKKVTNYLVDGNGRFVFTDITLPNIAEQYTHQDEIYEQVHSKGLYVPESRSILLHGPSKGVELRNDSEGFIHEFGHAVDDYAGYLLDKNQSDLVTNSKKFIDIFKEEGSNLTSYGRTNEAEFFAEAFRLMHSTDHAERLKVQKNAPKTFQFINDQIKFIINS
Bead autofluor: counter-screen for toxin protease inhibitors: compound fluorescence. compound autofluorescence counterscreen, microsphere flow cytometry; active compounds read high. fluorescence intensity (test concentration not listed). 360,000 tested, 3.1% active; in the data active means fluorescence intensity above about 16000; inconclusive means no clear call, values can overlap the other calls
Active calls of the source: *; ? = inconclusive; nt = no result shown. Unless noted, no stated cut-off is given here; in the data, active means inhibition above about 30%; inconclusive means no clear call, values can overlap the other calls; inactive means below that.

SMILES	BJeLR lethal	BoNT-F LC inh	BoNT-A LC inh2	Anthrax LF prot	Bead autofluor
C/C(CC(C)C)=N/Nc1ccc([N+](=O)[O-])cc1[N+](=O)[O-]	-3	nt	nt	nt	nt
Cc1cc(C)n(CC(O)COc2ccccc2)n1 (stereo not drawn)	4	8	1	0	9794
COc1cccc(CNC(=O)C(=O)NCC2OCCCN2S(=O)(=O)c2cc(C)ccc2C)c1 (stereo not drawn)	5	-1	-1	-4	5975
Cc1nc2cc(C(F)(F)F)ccc2n1CCNc1nc(-c2ccc([N+](=O)[O-])c(Cl)c2)cs1	5	3	0	-3	3657
O=C(NCc1ccc(F)cc1)c1cccc2c1C(=O)c1ccc(N3CCOCC3)cc1S2(=O)=O	nt	2	3	4	2751
CCN(CC)c1ccc(C(=O)O)cc1	5	2	0	1	2906
CCN(CC)S(=O)(=O)c1ccc(Cl)c(NC(C)=O)c1	1	0	-1	-5	3959
O=S1(=O)N[C@H](Cc2ccccc2)COc2cccc(N3CCC[C@@H]3CO)c21	nt	2	0	-12	4106
CCCCN(CC)C(=O)CSc1nc2n[nH]c(C)c2c(=N)n1-c1cccc(C)c1	-5	-2	0	0	2035
O=C(c1cc2ncc(Br)cn2n1)N1CCOCC1	5	0	?	1	24596*
O=C(Nc1ccc(-n2nncc2-c2ccco2)cc1)c1cccc(F)c1	21	-15	-1	-5	12002
O=C(N/N=C/c1ccccc1)c1n[nH]c2c1CCCC2	6	5	0	-2	2113
COc1ccc(NC(=O)C(=O)NCC2CCCN2S(=O)(=O)c2ccc(C)cc2)cc1 (stereo not drawn)	51*	8	-2	0	8646
Cc1oc(-c2ccccc2F)nc1CN1CCC(C(=O)NC2CC2)CC1	-6	4	1	-2	20198*
CCCCn1c(O)c(C(C)=Nc2ccc(OCC)cc2)c(=O)[nH]c1=O	9	-12	0	-3	3391
COC(=O)C1=C(C)Nc2nnnn2C1c1cccs1 (stereo not drawn)	7	4	1	-4	19852*
COc1cc(C(=O)OCC(=O)c2cc(C)n(CC3CCCO3)c2C)ccc1OCC(=O)N1CCOCC1 (stereo not drawn)	7	2	0	-3	4638
CSc1ccc(/C=N/n2nnnc2N)cc1	-2	1	1	-1	22907*
CCCNCCC(c1ccco1)c1ccccc1OC (stereo not drawn)	6	-6	-2	-8	16663*
O=C(C1CC(=O)N(c2ccccc2)C1)N1CCN(C2=NS(=O)(=O)c3ccccc32)CC1 (stereo not drawn)	2	0	-1	0	23523*
CC1CCN(C(=O)CSc2nnc(-c3cccnc3)n2C2CCCCC2)CC1	-1	-9	?	-3	17010*
COc1ccc(N(Cc2cc3cccc(C)c3[nH]c2=O)S(C)(=O)=O)cc1	-13	-5	-2	-1	24150*
COc1ccc(C2(OC)Oc3cc(OC)ccc3C(=O)C2(O)OC)cc1 (stereo not drawn)	nt	-2	2	5	2863
c1ccc(N2CCN(c3c4c(nc5ncnn35)CCC4)CC2)cc1	14	6	3	-1	21815*
COc1cccc(/C=C/C(=O)OCC(=O)c2c[nH]c3ccccc23)c1OC	2	-9	39*	15	4789
SMILES	BJeLR lethal	BoNT-F LC inh	BoNT-A LC inh2	Anthrax LF prot	Bead autofluor
O=C(Nc1ccc(Cl)cc1)c1ccc(-n2cncn2)c([N+](=O)[O-])c1	0	-9	-5	-2	24392*
COc1cccc(-n2nnc3c(=O)n(CC(=O)NC4CCCC4)cnc32)c1	4	0	1	0	20217*
Cc1ccc2ccccc2c1C(O)c1ncc(-c2ccccc2Cl)[nH]1 (stereo not drawn)	nt	-4	0	-2	3465
Cc1ccc(S(=O)(=O)N2CCN(c3nc(-c4cccs4)nc4ccccc34)CC2)cc1	nt	4	-1	-4	2998
O=C(Nc1cccc(Cl)c1)C1CCCN(S(=O)(=O)c2ccc(F)cc2)C1 (stereo not drawn)	-8	-4	0	0	20734*
COc1ccc(CCNC(=S)NC(=O)c2ccccc2)cc1OC	-12	0	-1	0	23568*
COc1ccc(NC(=O)N(C)C[C@H]2OCc3cn(nn3)CCCC(=O)N([C@@H](C)CO)C[C@@H]2C)cc1	nt	0	0	-5	3611
COCCNC(=O)c1ccccc1NC(=O)COc1ccccc1	-18	4	2	2	20130*

Screening data: PubChem, several laboratories
